Test results: PubChem BioAssay (NCI)
About 83,000 compounds went through this panel and 20% of them were active in at least one assay; those are over-represented in the sample as a whole.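 Note: values are percent growth. 100 is the growth of untreated cells, values between 100 and 0 indicate rising inhibition; between -100 and 0 indicates cell death.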 Unmarked numbers belong to inactive results. Active and inactive are the calls of the source. Rule for the calls: active = growth percent below 10; inactive = the rest.

How the values were obtained:
Assay in all cases: NCI-60 one-dose screen, 48 h (100 = growth as untreated, 0 = no growth, -100 = all killed)
[1] = test system: HCT-15 colon; conditions: 10 µM unless noted
[2] = test system: SNB-75 CNS; conditions: 10 µM
[3] = test system: SNB-19 CNS; conditions: 10 µM unless noted
[4] = test system: U251 CNS; conditions: 10 µM unless noted
[5] = test system: PC-3 prostate; conditions: 10 µM unless noted
[6] = test system: SK-MEL-5 melanoma; conditions: 10 µM unless noted
[7] = test system: UACC-62 melanoma; conditions: 10 µM unless noted
[8] = test system: LOX IMVI melanoma; conditions: 10 µM unless noted
[9] = test system: SK-MEL-28 melanoma; conditions: 10 µM unless noted
[10] = test system: SK-MEL-2 melanoma; conditions: 10 µM unless noted
[11] = test system: EKVX NSCLC; conditions: 10 µM unless noted
[12] = test system: SN12C renal; conditions: 10 µM unless noted
[13] = test system: UO-31 renal; conditions: 10 µM unless noted
[14] = test system: TK-10 renal; conditions: 10 µM unless noted
[15] = test system: ACHN renal; conditions: 10 µM unless noted
[16] = test system: CAKI-1 renal; conditions: 10 µM unless noted
[17] = test system: A498 renal; conditions: 10 µM unless noted
[18] = test system: CCRF-CEM leukemia; conditions: 10 µM unless noted
[19] = test system: MOLT-4 leukemia; conditions: 10 µM unless noted
[20] = test system: HT29 colon; conditions: 10 µM unless noted

For `COc1cc(/C=C/C(=O)c2cccc(-n3cc(-c4cc(OC)c(OC)c(OC)c4)[nH]c3=O)c2)cc(OC)c1OC`, the growth [1] was -4.5% (active), the growth [2] was 44.6% and the growth [3] was 56.6%. The growth [4] was -41% (active), the growth [5] was 9.89% (active) and the growth [6] was 27%. The growth [7] was 7.42% (active), the growth [8] was -55% (active) and the growth [9] was 4.45% (active). For the same compound, the growth [10] was -2.34% (active), the growth [11] was 51.6% and the growth [12] was 11.5%. The growth [13] was 6.2% (active), the growth [14] was 27.8% and the growth [15] was -57.6% (active). The growth [16] was -24.2% (active), the growth [17] was 76.4% and the growth [18] was -1.54% (active). For the same compound, the growth [19] was -16% (active).
In the case of `C=C[C@@H]1C[C@@H]2Cc3cc(F)ccc3N1O2`, the growth [1] is reported as 104%, the growth [2] is reported as 99.7% and the growth [3] is reported as 109%. For the same compound, the growth [4] was 99.3%, the growth [5] was 102% and the growth [6] was 108%. It also gave a growth [7] of 100%, a growth [8] of 104% and a growth [9] of 115%. The growth [10] was 117%, the growth [11] was 110% and the growth [12] was 102%. The growth [13] was 129%, the growth [14] was 107% and the growth [15] was 106%. The growth [16] was 92.5%, the growth [17] was 97.8% and the growth [18] was -57.7% (active).
`C=C(C)[C@@H]1C[C@@H]2Cc3ccc(Cl)c(C)c3N1O2` gave a growth [1] of 93%, a growth [2] of 93% and a growth [3] of 103%. For the same compound, the growth [4] was 92.6%, the growth [5] was 87.9% and the growth [6] was 89.1%. The growth [7] was 93.4%, the growth [8] was 98.8% and the growth [9] was 107%. The growth [10] was 96.4%, the growth [11] was 86.2% and the growth [12] was 97.3%. For the same compound, the growth [13] was 99.3%, the growth [14] was 53.8% and the growth [15] was 96.8%. The growth [16] was 89.8%, the growth [17] was 83.2% and the growth [18] was -68.9% (active). For the same compound, the growth [19] was -2.28% (active).
For `C=C[C@@H]1C[C@H](O)Cc2cc(F)ccc2N1`, the growth [1] was 96.4%, the growth [2] was 87.9% and the growth [3] was 104%. The growth [4] was 93.3%, the growth [5] was 97.2% and the growth [6] was 93.3%. For the same compound, the growth [7] was 99.1%, the growth [8] was 94.2% and the growth [9] was 98.7%. For the same compound, the growth [10] was 123%, the growth [11] was 89.3% and the growth [12] was 101%. It also gave a growth [13] of 103%, a growth [14] of 97.7% and a growth [15] of 104%. The growth [16] was 92.3%, the growth [17] was 93.8% and the growth [18] was -66% (active). For the same compound, the growth [19] was -34.3% (active).
`CN(C)CCCN(c1nc(C(Cl)(Cl)Cl)ns1)c1nc(C(Cl)(Cl)Cl)ns1` was tested, and the growth [1] was 41.2%, the growth [20] was 0.235% (active) and the growth [4] was 27.4%. For the same compound, the growth [5] was 22.2%, the growth [7] was 1.86% (active) and the growth [8] was -31.4% (active). It also gave a growth [9] of 51.9%, a growth [10] of 47% and a growth [11] of 55.1%. For the same compound, the growth [12] was 41.8%, the growth [13] was -84.7% (active) and the growth [14] was 63.5%. For the same compound, the growth [15] was 54.6%, the growth [16] was 43.9% and the growth [17] was 73.7%. For the same compound, the growth [18] was 30.3% and the growth [19] was 3.33% (active).
With `N#C/C(=C1C=C/C(=N/O)C(Cl)=C/1)c1ccc(Cl)cc1` the growth [1] was 83%, the growth [2] was 89% and the growth [3] was 93.6%. For the same compound, the growth [4] was 46.4%, the growth [5] was 22.2% and the growth [6] was 93.5%. The growth [7] was 58.3%, the growth [8] was 7.65% (active) and the growth [9] was 101%. For the same compound, the growth [10] was 95.1%, the growth [11] was 93.6% and the growth [12] was 66.6%. The growth [13] was 44.9%, the growth [14] was 51.2% and the growth [15] was 67.3%. The growth [16] was 34%, the growth [17] was 88.1% and the growth [18] was 7.1% (active). For the same compound, the growth [19] was 65.9%.
Compound `NC(=S)N/N=C1\CCCC(C(F)(F)F)C1` (centres undefined) has a growth [1] of 90.5%, a growth [2] of 87.3% and a growth [3] of 100%. For the same compound, the growth [4] was 107%, the growth [5] was 69.6% and the growth [6] was 116%. For the same compound, the growth [7] was 100%, the growth [8] was 78% and the growth [9] was 111%. It also gave a growth [10] of 102%, a growth [11] of 84.7% and a growth [12] of 85.1%. The growth [13] was 64.8%, the growth [14] was 112% and the growth [15] was 91.8%. The growth [16] was 87.5%, the growth [17] was 128% and the growth [18] was 45.5%. For the same compound, the growth [19] was 74.5%.
`COc1ccc(CN2CCc3c(Sc4ccccc4)nc(N)nc3C2=O)c(OC)c1` gave a growth [1] of 66.8%, a growth [2] of 66.5% and a growth [3] of 82%. For the same compound, the growth [4] was 72.3%, the growth [5] was 52.1% and the growth [6] was 51.1%. It also gave a growth [7] of 52.5%, a growth [8] of 71.3% and a growth [9] of 90.9%. For the same compound, the growth [10] was 58.6%, the growth [11] was 57% and the growth [12] was 53.1%. It also gave a growth [13] of 29.6%, a growth [14] of 59.9% and a growth [15] of 65%. The growth [16] was 27.7%, the growth [17] was 66% and the growth [18] was 46.7%. For the same compound, the growth [19] was 35.5%.
